High-throughput results: PubChem, SRMLSC
NADH coupling: blocks coupling enzymes of NAD/NADH assays | coupled PK/LDH NADH assays, four targets | IC50, µM (series often up to 10 µM), for the others: at the top dose inhibition | actives 0.02% (n = 65,000) | AID 774;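 active means single-dose screening hits from any of four coupled enzyme assays that gave an IC50 when retested across doses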;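 further: the DPM-DC format reads NADH fluorescence rather than 340 nm absorbance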
A340 absorber: absorbance at 340 nm; compound absorbance at 340 nm, fold over control; fold change at 10 µM; 65,000 tested, under 10 active;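 active means at 10 µM dose, initial 340 nm absorbance at least 2 fold that of control wells; inactive means change under 2 fold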;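 further: initial absorbance extrapolated from kinetic A340 decline of NADH oxidation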
MK inhibit: blocks S. pneumoniae mevalonate kinase; purified MK, PK/LDH-coupled NADH absorbance 340 nm; inhibition, % at 10 µM; actives 0.48% (n = 65,000); AID 555;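 active means ranked among the strongest by inhibition in the single 10 µM screen, a fixed top-ranked set picked for dose follow-up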
Spn DPM-DC inh: blocks S. pneumoniae diphosphomevalonate decarboxylase | calls only at 10 µM | actives 0.49% (n = 65,000) | purified DPM-DC, PK/LDH coupled NADH fluorescence | AID 556;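 active means the 320 compounds with the highest percent inhibition in the single-dose primary screen, excluding strongly autofluorescent ones, cut at about 32% in these data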;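 further: kinetic rate of NADH fluorescence loss reporting ADP formed by the decarboxylase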
Fluor 339 460: intrinsic fluorescence of library compounds, ex339/em460 – biochemical, MLSMR library, data from DPM-DC assay, artefact control, profiling panel; actives 5.5% (n = 65,000); AID 709; fluorescence fold increase at 10 µM; compound autofluorescence, ex339/em460 nm, NADH buffer; active compounds read high; 1 = no-compound wells, NADH background;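 active means at 10 µM, mean starting fluorescence two-fold or more over control wells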;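 further: signal is the first read of a kinetic run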
Spn PMK inh: inhibitors of Streptococcus pneumoniae phosphomevalonate kinase. purified PMK, PK/LDH-coupled NADH absorbance 340 nm. inhibition, % at 10 µM. actives 0.49% (n = 65,000);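 active means top-ranked compounds by inhibition in the single 10 µM screen, taking a fixed number of the strongest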;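 further: 0% = full reaction with DMSO carrier and 100% = background rate without enzyme reaction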
An asterisk follows results filed as active. A selection: hits, their analogues and other compounds. The true share with any hit is near 6.8%.

Results for CN(C)C(=O)N1CCCC(C(=O)NCc2ccccc2)C1 (configuration not stated) ?
NADH coupling: 2%; A340 absorber: 1; MK inhibit: 0; Spn DPM-DC inh: inactive; Fluor 339 460: 1; Spn PMK inh: 18

What do the screens show for `Cc1nn(C(=O)c2ccccc2)c2c1C(=O)CC(C)(C)C2`?
NADH coupling: 1%; A340 absorber: 1; MK inhibit: 12; Spn DPM-DC inh: inactive; Fluor 339 460: 1.1; Spn PMK inh: 0

Results for COc1cccc(N2CC(C(=O)Nc3ccc(C(=O)OC(C)C)cc3)CC2=O)c1 (configuration not stated) ?
NADH coupling: 7%; A340 absorber: 1; MK inhibit: 10; Spn DPM-DC inh: inactive; Fluor 339 460: 1.1; Spn PMK inh: 4

Results for O=C(CN1CCC2(CC1)OCCO2)c1ccc2cc[nH]c2c1 ?
NADH coupling: 10%; A340 absorber: 1.1; MK inhibit: 0; Spn DPM-DC inh: inactive; Fluor 339 460: 3.2*; Spn PMK inh: 13

What do the screens show for `Cc1ccc2cc3cc(C(=O)NCCN4CCOCC4)oc3nc2c1`?
NADH coupling: 14%; A340 absorber: 1.1; MK inhibit: 0; Fluor 339 460: 3.2*; Spn PMK inh: 5

What do the screens show for `COc1ccc(OC)c(C2C3CN(C(C)C)CC=C3C(C#N)=C(N)C2(C#N)C#N)c1` (configuration not stated)?
NADH coupling: 6%; A340 absorber: 0.99; MK inhibit: 12; Spn DPM-DC inh: inactive; Fluor 339 460: 1.5; Spn PMK inh: 6

Results for CCOC(=O)C1CCN(Cc2cn[nH]c2-c2ccc(C)cc2)CC1 ?
NADH coupling: 4%; A340 absorber: 1; MK inhibit: 3; Spn DPM-DC inh: inactive; Fluor 339 460: 1.1; Spn PMK inh: 8

What do the screens show for `C=C(C)CSc1nnc([C@@H](NC(=O)OC(C)(C)C)C(C)CC)o1` (some centres not stated)?
NADH coupling: 6%; A340 absorber: 1; MK inhibit: 9; Spn DPM-DC inh: inactive; Fluor 339 460: 1.1; Spn PMK inh: 10

How did O=c1oc2ccccc2c(O)c1CN1CCCCC1 do in these assays?
NADH coupling: 4%; A340 absorber: 1; Spn DPM-DC inh: inactive; Fluor 339 460: 1.1; Spn PMK inh: 11

What do the screens show for `CC(C)n1c(=N)c(C(=O)NCCc2ccccc2)cc2c(=O)n3ccccc3nc21`?
NADH coupling: 2%; A340 absorber: 1; MK inhibit: 1; Fluor 339 460: 5.1*; Spn PMK inh: 3

Results for Cc1nc2cc(NC(=O)NCCC3=CCCCC3)ccc2o1 ?
NADH coupling: 5%; A340 absorber: 1; MK inhibit: 7; Spn DPM-DC inh: inactive; Fluor 339 460: 1.1; Spn PMK inh: 9

How did Cn1c(C(=O)NCCCN2CCCC2=O)cc2c(=O)n3ccccc3nc21 do in these assays?
NADH coupling: 11%; A340 absorber: 1.1; MK inhibit: 9; Fluor 339 460: 4.9*; Spn PMK inh: 12

Results for CC#CCN(CC#CC)S(=O)(=O)c1ccc(-n2cnnn2)c(OC)c1 ?
NADH coupling: 5%; A340 absorber: 0.97; MK inhibit: 10; Spn DPM-DC inh: inactive; Fluor 339 460: 1; Spn PMK inh: 6

How did FC(F)(F)c1cc(-c2ccco2)nc(-n2nc(C(F)(F)F)cc2C2CC2)n1 do in these assays?
NADH coupling: 11%; A340 absorber: 1; MK inhibit: 5; Spn DPM-DC inh: inactive; Fluor 339 460: 3.4*; Spn PMK inh: 12

How did CCOC(=O)c1sc2cccc(F)c2c1N do in these assays?
NADH coupling: 5%; A340 absorber: 0.99; MK inhibit: 0; Fluor 339 460: 2.7*; Spn PMK inh: 11

Results for COc1ccccc1NC(=O)c1sc2nc(-c3ccco3)ccc2c1N ?
NADH coupling: 7%; A340 absorber: 1.1; MK inhibit: 11; Fluor 339 460: 3.8*; Spn PMK inh: 3

How did CCOC(=O)C1=C(C)NC(C)=C(C(=O)OCC)C1c1cc2ccc(C)cc2[nH]c1=O do in these assays?
NADH coupling: 19%; A340 absorber: 1.1; MK inhibit: 9; Spn DPM-DC inh: active; Fluor 339 460: 2.2*; Spn PMK inh: 11

What do the screens show for `COc1cc(CN(C)CCc2ccccn2)cc(OC)c1OC`?
NADH coupling: 22%; A340 absorber: 1.1; MK inhibit: 52*; Spn DPM-DC inh: inactive; Fluor 339 460: 1.1; Spn PMK inh: 15

What do the screens show for `Cc1ccccc1-c1coc2cc(O)ccc2c1=O`?
NADH coupling: 9%; A340 absorber: 1.2; MK inhibit: 8; Fluor 339 460: 3.9*; Spn PMK inh: 10

How did Cc1c(CCC#N)c(N2CCN(C3CCCCC3)CC2)n2c(nc3ccccc32)c1C#N do in these assays?
NADH coupling: 3%; A340 absorber: 1; MK inhibit: 10; Spn DPM-DC inh: inactive; Fluor 339 460: 1.1; Spn PMK inh: 5

How did CCOC(=O)CNC(=O)CSc1nnc(-c2ccccc2OC)n1CC do in these assays?
NADH coupling: 0%; A340 absorber: 1.1; MK inhibit: 0; Spn DPM-DC inh: inactive; Fluor 339 460: 1.2; Spn PMK inh: 0

Results for COc1cccc(N2CCN(C3CC(=O)N(c4ccc(F)c(Cl)c4)C3=O)CC2)c1 (configuration not stated) ?
NADH coupling: 4%; A340 absorber: 1; MK inhibit: 6; Spn DPM-DC inh: inactive; Fluor 339 460: 1.1; Spn PMK inh: 3

How did Cc1c(Nc2nc3ccccc3nc2N2CCN(c3ccccc3)CC2)c(=O)n(-c2ccccc2)n1C do in these assays?
NADH coupling: 8%; A340 absorber: 1.1; MK inhibit: 6; Spn DPM-DC inh: inactive; Fluor 339 460: 1.1; Spn PMK inh: 6

Results for CCC(O)CNc1nc(SC)nc2sc3c(c12)CCN(C)C3 (configuration not stated) ?
NADH coupling: 5%; A340 absorber: 1; MK inhibit: 10; Fluor 339 460: 2.2*; Spn PMK inh: 0

Results for CCCCN(C)Cc1c(C)[nH]c2ccc(OCC)cc2c1=O ?
NADH coupling: 1%; A340 absorber: 1.1; MK inhibit: 2; Fluor 339 460: 2.1*; Spn PMK inh: 0

How did CC(C)C(=O)N1CCN(c2nc(-c3ccccc3)c3c(c2C#N)CCCC3)CC1 do in these assays?
NADH coupling: 4%; A340 absorber: 1; MK inhibit: 3; Fluor 339 460: 2.2*; Spn PMK inh: 2

How did CN1C(=S)SC(C)(C)C1(C)NO (configuration not stated) do in these assays?
NADH coupling: 6%; A340 absorber: 1; MK inhibit: 3; Spn DPM-DC inh: inactive; Fluor 339 460: 1.1; Spn PMK inh: 14
